SMILES strings stand for the structures. Records with an inconclusive call do not appear. Activity calls are given as the source filed them. Calls follow the shape of the dose curve; as a rule, active = well fitted cell-killing curve with a large enough effect; inconclusive = small, poorly fitted or top-dose-only effect, or effect the other way; inactive = flat fitted curve, though single readings scatter.

From PubChem BioAssay (NCATS) come the findings set out here.

The experiment concerns CAOV3. Description: Primary qHTS to identify gynecologic anti-cancer compounds using libraries of approved drugs and bioactive compounds (AID 1345084). Also: nearly all actives have a fitted effect of over 55% in size. The conditions noted are these: Gynecologic cancer cell panel viability, ATPlite luminescence, 48 h; series mostly up to 57.5 µM. The source says: National Center for Advancing Translational Sciences [NCATS] Assay Overview: Chemotherapeutic drug responses vary from cancer to cancer and from patient to patient. These variations could be caused by a number of factors including patient genomic background, tumor mutations, tumor heterogeneity, and aspects of drug treatment. Chemotherapeutic drug resistance is also a common issue and can lead to ineffective treatment and patient death. Here we have profiled the cell killing effects of thousands of compounds to characterize the responses in three gynecological cancers, identify cancer-selective compounds, and understand the diversity of responses to these compounds from pan-cancer suppressors to single cell line selective compounds. In this assay, we screened a 7,914 compound drug library that included approved drug and bioactive compounds in six ovarian, three cervical, and […] placental cancer cell lines using the ATPlite assay for cell viability. […] The cervical cancer cell lines included HeLa, Ca Ski, and C-33 A. The placental cancer cell lines included JEG-3. HEK 293T cells were used as the control cell line to determine the selectivity index. ATPlite is a luminescence based assay reliant on the conversion of a luciferase substrate to light in the presence of ATP. As a cytotoxic compound will suppress growth and decrease the number of cells, the concentration of ATP will decrease, and less light signal will be detected in the well.
Assay Protocol Summary: 1,000 cells in 4 uL of media were dispensed into white, solid bottom 1536-well plates using a Multidrop Combi (Thermo Scientific). The Assay plates were incubated for 16 hours at 37 C with 5% CO2 in assay plates, followed by the addition of 23 nL of DMSO or drug dissolved in DMSO. Each compound was assayed in five concentrations (0.092, 0.46, 2.3, 11.5, and 57.5 uM), using the automated Wako 1536 Pin Tool workstation and incubated at 37 C with 5% CO2 48 hours. 4 uL of ATPlite, the ATP monitoring reagent, was then added to the each well of the assay plates using the Multidrop Combi reagent dispenser followed by incubation for 15 minutes at room temperature. The resulting luminescence was measured using the ViewLux plate reader.
For orientation: In qHTS, concentration-response curves come from the screen itself.
As to `O=C(O)CNC(=O)c1ccccc1I`, the call was inactive. Turning to `C[N+](C)(C)CC[N+]1(C)Cc2c(Cl)c(Cl)c(Cl)c(Cl)c2C1`, the outcome was inactive. For `CC[N+](C)(CC)CCOC(=O)C1c2ccccc2Oc2ccccc21`, the call was inactive.

Take `C=CCSCC1Nc2cc(Cl)c(S(N)(=O)=O)cc2S(=O)(=O)N1` (stereo not given): the compound was classed as inactive. As for `C[n+]1ccccc1/C=N/O`, the compound was called inactive. `CCOC(=O)[C@H](CCc1ccccc1)N[C@@H](C)C(=O)N1CCC[C@H]1C(=O)O`: the compound was classed as inactive. As to `Cc1cccc(C)c1NC(=O)CC12CCCN1CCC2`, the compound was called inactive. `Cc1cccc(Nc2ccccc2C(=O)O)c1C`: the compound was called inactive. Regarding `O=C(O)Cn1c(C(=O)Nc2nc(-c3ccccc3Cl)cs2)cc2ccccc21`, the compound was classed as inactive.

On to `CC(C)c1cc2c(cc1S(=O)(=O)O)[C@@]1(C)CCC[C@@](C)(C(=O)O)[C@@H]1CC2`, for which the call was inactive.

As for `CCN1CC(CCN2CCOCC2)C(c2ccccc2)(c2ccccc2)C1=O` (stereo not given), the outcome was inactive. On to `COc1ccc(Cc2cnc(N)nc2N)cc1OC`, for which the call was inactive. As to `O=C(O)C(S)C(S)C(=O)O` (stereo not given), the call was inactive.

As to `CCCCCCCCCCCCCCCCN`, the result was inactive.

Turning to `C[C@]1(Cn2ccnn2)[C@H](C(=O)O)N2C(=O)C[C@H]2S1(=O)=O`, the result was inactive.

Regarding `NS(=O)(=O)c1ccc(C(=O)O)cc1`, the result was inactive.

Take `CC(=O)SC[C@@H](Cc1ccccc1)C(=O)NCC(=O)OCc1ccccc1`: the call was inactive. On to `O=c1[nH]c2cc(C(F)(F)F)c(N3CCOCC3)cc2n(CP(=O)(O)O)c1=O`, for which the compound was classed as inactive. Turning to `CCCCCCCC(=O)OCC(COC(=O)CCCCCCC)OC(=O)CCCCCCC`, the outcome was inactive.

Turning to `CCCCCC(N)=O`, the outcome was inactive. For the compound `CNc1c2c(nn1C)CCCC2`, the result was inactive. `CC(CSC(=O)c1ccccc1)C(=O)N1C[C@@H](Sc2ccccc2)C[C@H]1C(=O)O` (stereo not given in full): the outcome was inactive.

`CC(=O)N[C@H]1[C@H]([C@H](O)[C@H](O)CO)OC(C(=O)O)=C[C@@H]1N=C(N)N`: the call was inactive. As to `NS(=O)(=O)c1cc2c(cc1C(F)(F)F)NCNS2(=O)=O`, the call was inactive. For `CCOC(N)=O`, the compound was classed as inactive.

With `CN1CC(=O)NC1=N`, the outcome was inactive. In the case of `O=C(O)c1ccccc1OP(=O)(O)O`, the result was inactive.

On to `CC1CCc2cc(F)cc3c(=O)c(C(=O)O)cn1c23` (stereo not given), for which the outcome was inactive. With `CCc1nnc(NS(=O)(=O)c2ccc(N)cc2)s1`, the compound was called inactive. Regarding `C/C=C/C(=O)N(CC)c1ccccc1C`, the compound was called inactive. As for `CC1(C)S[C@@H]2[C@H](NC(=O)C(C(=O)O)c3ccccc3)C(=O)N2[C@H]1C(=O)O` (stereo not given in full), the call was inactive. For the compound `C[C@@H](c1ncncc1F)C(O)(Cn1cncn1)c1ccc(F)cc1F` (stereo not given in full), the call was inactive. For `O=C1C(c2[nH]c3ccccc3c2O)=Nc2ccccc21`, the compound was called inactive. The result for `NCc1ccc(S(N)(=O)=O)cc1` reads “inactive”; that for `O=C(O)c1ccccc1C(=O)Nc1ccc(S(=O)(=O)Nc2nccs2)cc1`, “inactive”. The result for `Cc1ccsc1C(=CCCN1CCC[C@@H](C(=O)O)C1)c1sccc1C` reads “inactive”; that for `O=C(NCN1CCOCC1)c1cnccn1`, “inactive”. Turning to `C/C(=C(\CCO)SS/C(CCO)=C(\C)N(C=O)Cc1cnc(C)nc1N)N(C=O)Cc1cnc(C)nc1N`, the outcome was inactive. The result for `Cc1cc(=O)[nH]c(=S)[nH]1` reads “inactive”; that for `Cc1cccc(C(=O)O)c1O`, “inactive”.
